Several values for one entry are separate records, joined by “and”; a condition that tells them apart may be missing. Identical values can stand only once. Hit rate of the full screen: of about 16,000 compounds, about 2,600 (16%) were called active. Another 20% or so got no clear call; they are omitted. Calls follow the shape of the dose curve; as a rule, active = well fitted curve in the direction sought with a large enough effect; inconclusive = small, poorly fitted or top-dose-only effect, or effect the other way; inactive = no such curve, though single readings can be large or run the other way. The list is a sample of the results. The source holds several records for some structures; these can differ, active in one and inactive in another.

The values below come from PubChem BioAssay AID1851 (National Center for Advancing Translational Sciences (NCATS), 2009).
% is scaled to controls: 0 for no effect and ±100 for the full control effect.

For the assay, the target named is Cytochrome P450 2D6 (Homo sapiens) (UniProt P10635). In words: Cytochrome panel assay with activity outcomes. Conditions: recombinant CYP, pro-luciferin dealkylation, luminescence, p450-cyp2d6; series mostly up to 57.1 µM.
Cytochrome P450 2D6 (Homo sapiens), sequence (P10635 whole entry, looked up): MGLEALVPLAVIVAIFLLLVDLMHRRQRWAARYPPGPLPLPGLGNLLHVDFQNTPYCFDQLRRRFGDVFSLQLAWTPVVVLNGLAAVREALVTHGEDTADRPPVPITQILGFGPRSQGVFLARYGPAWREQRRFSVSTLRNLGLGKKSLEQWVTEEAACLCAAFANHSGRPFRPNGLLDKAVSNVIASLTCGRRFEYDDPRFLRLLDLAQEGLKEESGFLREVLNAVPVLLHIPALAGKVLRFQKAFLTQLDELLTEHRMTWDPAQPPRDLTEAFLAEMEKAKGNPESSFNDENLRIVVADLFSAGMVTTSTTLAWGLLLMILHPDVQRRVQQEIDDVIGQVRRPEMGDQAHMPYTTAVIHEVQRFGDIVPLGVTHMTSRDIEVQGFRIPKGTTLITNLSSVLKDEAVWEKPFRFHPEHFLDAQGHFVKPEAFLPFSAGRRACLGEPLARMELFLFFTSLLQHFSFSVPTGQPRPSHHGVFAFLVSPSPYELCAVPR
The term AC50 denotes the concentration giving half of the maximal activity seen. As to `COc1ccc(C2/C(=C(/O)c3ccccc3)C(=O)C(=O)N2CC(C)O)c(OC)c1` (centres undefined), the AC50 entry is “inactive”.
With `CCCCOC(=O)CSc1nnc(-c2cc(OC)c(OC)c(OC)c2)o1`, the AC50 result was “inactive”.
For `COc1cccc(NC(=S)NNC(=O)C(C)n2nc(C)c([N+](=O)[O-])c2C)c1` (centres undefined), the AC50 entry is “inactive”.
Take `C=CC[C@@H]1C=C[C@H](O/N=C\[C@@H](C)[C@H](OCc2ccccc2)C(C)C)[C@H](CO)O1`: the activity, negative = inhibition is -3.33% [at 11.4 µM] (inactive).
With `NC1(C(=O)O)C[C@@H](C(=O)O)[C@H](C(=O)O)C1`, the AC50 entry was “inactive”.
With `Cc1cc(=O)[nH]c(-n2[nH]c3c(c2=O)CCCC3)n1`, the AC50 result was “inactive”.
On to `O=C1C(O)=C(O)C(=O)C(O)=C1O`, for which the AC50 result is “inactive”.
The same measure, in the same setting: then `COc1ccc(Oc2ncc3nc(-c4ccc(F)cc4)c(=O)n(Cc4cccs4)c3n2)cc1`, with “inactive”; and `c1ccc2nc(-c3ccncc3)ccc2c1`, with 15800 nM (active).
Take `Cc1ccc(NCCC(=O)c2ccc(Cl)cc2)cc1C`: the AC50 result is “inactive”.
The same measure, in the same setting: then `Cc1[nH]n(C(C)(C)C)c(=O)c1Sc1ccccc1`, with “inactive”; and `CCOC(=O)c1cc2c(C)n(-c3ccc(C)cc3)c(C)c2ccc1=O`, with “inactive”; and `O=C(CN(Cc1ccco1)C(=O)c1cccc(Cl)c1)Nc1c(Cl)cc(Cl)cc1Cl`, with 7080 nM (active).
On the same count and under the same terms, then `O=C1N/C(=C\c2ccc(N3CCOCC3)c(F)c2)C(=O)N1Cc1ccccc1`, with “inactive”; and `O=C(Cc1ccccc1)N/N=C/c1ccccc1OCc1ccc(Cl)cc1`, with “inactive”; and `Cc1cc(C(=O)CSc2nnc(-c3ccccc3)o2)c(C)n1CC1COc2ccccc2O1` (centres undefined), with “inactive”.
Same read-out and setting: then `CCOC(=O)[C@@]12C[C@@H]1/C(=N/O)c1ccccc1O2`, with “inactive”.
On to `Nc1ccc2[nH]cc(CCC(=O)O)c2c1`, for which the activity, negative = inhibition is 5.9% [at 11.4 µM] (inactive).
The same measure, in the same setting: the same measure for `COC(=O)C[C@@H]1O[C@H]1[C@H](C)[C@@H](OC)C(C)C`: 5.88% [at 11.4 µM] (inactive); for `CC(C)[C@H](NC(=O)OC(C)(C)C)[C@@H](O)CC(=O)C(C)(C)C`: 3.85% [at 11.4 µM] (inactive).
Turning to `COc1cc2c(cc1OC)C(c1ccc(N)cc1)=NNC(=O)C2`, the AC50 entry was “inactive”.
The same measure, in the same setting: the same measure for `CCS(=O)(=O)N1CCC(C(=O)NCc2ccco2)CC1`: “inactive”; for `O=C(c1ccco1)N1CCC2(CCCN(c3ccccc3)C2)CC1`: “inactive”; for `CC(C)(C)c1ccc(C(=O)NC(Cc2ccccc2)C(=O)O)cc1` (centres undefined): “inactive”.
Still for that read-out and setting: then `CC(C)CN(C)c1nc(N)c(C(=O)N=C(N)N)nc1Cl`, with 39800 nM (active); and `O=C(CSc1ccccc1)Nc1ccc(NC(=O)c2ccco2)cc1`, with “inactive”; and `COCCn1c(=O)c(-c2cc(F)cc(F)c2)nc2cnc(N(C)C)nc21`, with “inactive”.
Still for that read-out and setting: the same measure for `Clc1ccc(CN2CCCN(Cc3ccc(Cl)cc3)C2c2cc3ccccc3c3ccccc23)cc1`: 200 nM (active); for `CNc1cc(CSC)nc(SCc2ccc(Cl)c(Cl)c2)n1`: 28200 nM (active).
Consider `C[N+]1(C)CCC(OC(=O)C(c2ccccc2)c2ccccc2)CC1`, for which the AC50 result was “inactive”.
In the case of `CCS(=O)(=O)N1CCC(C(=O)NCc2ccccc2OC)CC1`, the AC50 result is “inactive”.
With `O=C(O)c1ccccc1C(=O)Nc1ccc(S(=O)(=O)Nc2nccs2)cc1`, the AC50 result is “inactive”.
Turning to `COC(=O)N1CCC[C@@]2(CCN(C(=O)Nc3cccc(C#N)c3)C2)C1`, the AC50 entry is “inactive”.
Still for that read-out and setting: the same measure for `CCOC(=O)c1sc(=N)n(-c2ccc(OC)cc2)c1C`: “inactive”.
For `Cc1ccc(-n2ncc(N(C)C)c(Cl)c2=O)cc1`, the AC50 entry is “inactive”.
For `CCOCC(=O)Nc1cc(C(=O)Nc2cccc(C)c2C)ccc1Cl`, the AC50 result is “inactive”.
Same read-out and setting: the same measure for `COC(=O)CSc1nnc(CNc2ccc(Cl)cc2)n1-c1ccccc1`: “inactive”; for `CCNC(=O)C/C(C)=N/NC(=O)C12CC3CC(CC(C3)C1)C2`: “inactive”.
On the same count and under the same terms, then `COc1ccc(C(C(=O)NC2CCCCC2)N(C(=O)c2sc(C)nc2C)c2ccc(OC)cc2)cc1` (centres undefined), with “inactive”; and `Cc1cccc2c(SCC(=O)NCC3CCCO3)nc(-c3ccc(F)cc3)nc12` (centres undefined), with “inactive”.
Still for that read-out and setting: then `COC(=O)C(C)Sc1nc2c(cnn2-c2ccc(C)cc2)c(=O)[nH]1` (centres undefined), with “inactive”.
With `CCCC[C@@H]1C[C@H]1C(NC(=O)c1ccccc1)c1ccccc1` (some centres undefined), the AC50 entry is “inactive”.
Turning to `Cc1ccc([C@@H](O)c2cnc(C)n2Cc2ccccc2)cc1`, the AC50 is 631 nM (active).
Consider `c1cncc(-c2cc(-c3cc(-c4cccnc4)n[nH]3)[nH]n2)c1`, for which the activity, negative = inhibition was -12.7% [at 11.4 µM] (inactive).
With `CCCOc1ccc(-c2nc(N)n[nH]2)cc1`, the AC50 entry was “inactive”.
As for `CCCc1cc(=O)oc2cc(OCc3cc(OC)c(OC)c(OC)c3)c(Cl)cc12`, the AC50 result is “inactive”.
In the case of `O=C(Cc1ccccc1)N/N=C\c1ccc(Br)o1`, the AC50 result was “inactive”.
`CC(C)NC(=O)CC(=O)N/N=C/c1ccc(Br)cc1`: the AC50 result was “inactive”.
Same read-out and setting: the same measure for `O=C(c1cccc(F)c1)N1CCC2(CCCN(Cc3nccs3)C2)CC1`: “inactive”; for `CCSC(=N)N`: “inactive and 3.98 µM (active)”; for `CSC(=N)N`: “inactive and 50.1 nM (active)”.
As for `Cn1c2c(c(=O)n(C)c1=O)CN(CCN1CCNCC1)CN2`, the AC50 entry is “inactive”.
On the same count and under the same terms, the same measure for `Clc1ccc(N2CCCCCC2)nn1`: “inactive”.
The same measure, in the same setting: the same measure for `COc1cccc(Cn2c(=O)c(-c3cccc(C#N)c3)nc3cnc(OC)nc32)c1`: “inactive”.
Turning to `C=CCSc1nc(NC)c2sccc2n1`, the AC50 result was “inactive”.
On the same count and under the same terms, the same measure for `NNC(=O)CNC(c1ccccc1)c1cc(Br)ccc1NC(=O)c1ccccc1Br` (centres undefined): 7940 nM (active).
With `CCOC(=O)[C@]1(CC(=O)O)CCCC1=O`, the activity, negative = inhibition was -6.09% [at 11.4 µM] (inactive).
For the compound `O=C(c1ccco1)N1CCC2(CC1)CN(C(c1ccccc1)c1ccccc1)C2`, the AC50 was 1260 nM (active).
`CCOC(=O)Cc1csc(NS(=O)(=O)c2ccccc2)n1`: the AC50 result was “inactive”.
For `Cc1noc(C)c1C(=O)N1CCC2(CC1)CN(c1ccccc1)C2`, the AC50 entry was “inactive”.
As to `C/C(CCN1CCCc2nc(C)c(C)cc21)=N\OC[C@@H](O)[C@@H]1O[C@@H]2OC(C)(C)O[C@@H]2[C@H]1O`, the activity, negative = inhibition is 1.91% [at 11.4 µM] (inactive).
`O=C1C(CCS(=O)c2ccccc2)C(=O)N(c2ccccc2)N1c1ccccc1` (centres undefined): the activity, negative = inhibition was 2.11% [at 25.6 µM] (inactive).
`CCCCCC(=O)N1CC2(CC(c3cccc(NC(=O)c4ccccc4)c3)=NO2)C[C@@H]1C(N)=O` (some centres undefined): the AC50 result was “inactive”.
Same read-out and setting: then `CC(C)OCCCN1C(=O)c2ccccc2C1C(=O)NC1CCCCC1` (centres undefined), with “inactive”.
